The values below are quoted from earlier work in PubChem BioAssay AID977611.

About 3,900 (100%) of roughly 3,900 compounds were called active. No cut-off is given here; in the data, nearly all actives have Kd up to about 4200 µM. The set was probably picked from earlier hits. This is one part of the list.

The nature of this data set: PubChem AID 977611. As to conditions: PDB protein-ligand complexes, literature Kd.

A word on the Kd: it is the constant that tells how readily two partners part at equilibrium. As to `OC(C[n+]1cccc(-c2ccccc2)c1)([P+](O)(O)O)[P+](O)(O)O`, the dissociation constant Kd (protein: Leshmaniasis major Farnesyl diphosphate synthase, PDB entry 4jzb) was 0.342 µM (active). Turning to `OC(C[n+]1cccc(F)c1)([P+](O)(O)O)[P+](O)(O)O`, the Kd (protein: Leshmaniasis major Farnesyl diphosphate synthase, PDB entry 4k10) is 0.12 µM (active). With `Oc1ccccc1CNc1cc(NCc2ccccc2O)ncn1`, the Kd (protein: Caspase-6, PDB entry 4nbn) was 44 µM (active). `Cc1cccnc1NCc1ccccc1O`: where the note is “protein: proCaspase-6, PDB entry 4nbk”, the Kd was 136 µM (active). Regarding `C[C@@H]1OC[C@@H](O)[C@H](O)[C@@H]1O`, under “protein: PUTATIVE FUCOSE-BINDING LECTIN PROTEIN(R17A mutant), PDB entry 3zi8”, the Kd is 2.2 µM (active). As for `C=C(CC[C@]12O[C@H](C(=O)O)[C@@](O)(C(=O)O)[C@](C(=O)O)(O1)[C@H](OC(=O)/C=C/[C@@H](C)C[C@@H](C)CC)[C@H]2O)[C@@H](OC(C)=O)[C@H](C)Cc1ccccc1`, the dissociation constant (Kd) was 0.0097 µM (active) (protein: Dehydrosqualene synthase, PDB entry 3vje) and 0.0189 µM (active) (protein: Squalene synthase, PDB entry 3vjc).

For the compound `COc1ccc(CNC(=O)c2cc3ccccc3cc2CN(C)Cc2cccc(OC)c2C(=O)O)cc1`, the Kd (protein: HIV integrase, PDB entry 4cig) is 214 µM (active).

As for `C=CCN(Cc1ccccc1C(=O)NCc1ccc(OC)cc1)Cc1ccc2c(c1C(=O)O)OC[C@H](CCC(=O)O)O2`, the Kd (protein: INTEGRASE, PDB entry 4ceb) was 1080 µM (active). Consider `COc1ccc(CNC(=O)c2cc3c(cc2CN(C)Cc2cccc(OC)c2C(=O)O)OCO3)cc1`, for which the dissociation constant (Kd) (protein: HIV integrase, PDB entry 4cjr) was 793 µM (active). Consider `O=C(O)CCC(=O)C1=CC=C[C@@H](O)[C@@H]1C(=O)O`, for which the Kd (protein: E. Coli 2-succinyl-6-hydroxy-2,4-cyclohexadiene-1-carboxylate synthase (MenH), PDB entry 4myd) is 28 µM (active). For the compound `Nc1ccc(C(=O)N[C@@H](C(=O)NO)c2ccc(-n3cccn3)cc2)cc1`, the Kd (protein: M17 leucyl aminopeptidase A-M17, PDB entry 4r7m) is 0.011 µM (active).

`COC(=O)N1CC[C@@H]2[C@H]1CCC[C@@]2(O)C#Cc1cccc(C)c1`: for the setting “protein: Metabotropic glutamate receptor 5, Lysozyme, Metabotropic glutamate receptor 5 chimera, PDB entry 4oo9”, the Kd is 0.00086 µM (active).

As to `O=C(O)[C@@H]1O[C@@H](O)[C@H](OS(O)(O)O)[C@@H](O)[C@@H]1O[C@H]1O[C@H](COS(O)(O)O)[C@@H](O[C@@H]2O[C@@H](C(=O)O)[C@@H](O[C@H]3O[C@H](COS(O)(O)O)[C@@H](O[C@@H]4O[C@@H](C(=O)O)[C@@H](O[C@H]5O[C@H](COS(O)(O)O)[C@@H](O)[C@H](O)[C@H]5NS(O)(O)O)[C@H](O)[C@H]4OS(O)(O)O)[C@H](O)[C@H]3NS(O)(O)O)[C@H](O)[C@H]2OS(O)(O)O)[C@H](O)[C@H]1NS(O)(O)O`, under “protein: SONIC HEDGEHOG PROTEIN, PDB entry 4c4n”, the dissociation constant (Kd) is 0.8 µM (active). Regarding `CO[C@@H]1O[C@@H](C(=O)O)[C@@H](O[C@H]2O[C@H](COS(O)(O)O)[C@@H](O)[C@H](O)[C@H]2NS(O)(O)O)[C@H](O)[C@H]1OS(O)(O)O`, the equilibrium dissociation constant (Kd) (protein: Fibroblast growth factor 2 FGF2, PDB entry 4oef) was 17.5 µM (active).

As for `CO[C@@H]1O[C@@H](C(=O)O)[C@@H](O[C@H]2O[C@H](CO)[C@@H](O)[C@H](OS(O)(O)O)[C@H]2NS(O)(O)O)[C@H](O)[C@H]1OS(O)(O)O`, the Kd (protein: Fibroblast growth factor 2 FGF2, PDB entry 4oee) is 1.73 µM (active).

As to `CO[C@@H]1O[C@@H](C(=O)O)[C@@H](O[C@H]2O[C@H](COS(O)(O)O)[C@@H](O)[C@H](OS(O)(O)O)[C@H]2NS(O)(O)O)[C@H](O)[C@H]1OS(O)(O)O`, the Kd (protein: Fibroblast growth factor 2 FGF2, PDB entry 4oeg) is 9.01 µM (active).
